Screening data deposited in PubChem BioAssay by National Center for Advancing Translational Sciences (NCATS).
Hits are enriched below; roughly 5.8% of the tested compounds scored in any of these assays.
12-LOX inh – Primary qHTS assay for inhibitors of human arachidonate 12S-lipoxygenase (ALOX12): Round 2; purified 12hLO, xylenol orange hydroperoxide absorbance; Potency, µM (titrated, usually from 108 µM), for the others: top-dose activity change, negative = inhibition, most hits filed as inhibitors; 580,000 compounds, 1.1% hits; also: % is scaled to controls: 0 for no effect and ±100 for the full control effect
Target sequence (P18054 whole entry, looked up): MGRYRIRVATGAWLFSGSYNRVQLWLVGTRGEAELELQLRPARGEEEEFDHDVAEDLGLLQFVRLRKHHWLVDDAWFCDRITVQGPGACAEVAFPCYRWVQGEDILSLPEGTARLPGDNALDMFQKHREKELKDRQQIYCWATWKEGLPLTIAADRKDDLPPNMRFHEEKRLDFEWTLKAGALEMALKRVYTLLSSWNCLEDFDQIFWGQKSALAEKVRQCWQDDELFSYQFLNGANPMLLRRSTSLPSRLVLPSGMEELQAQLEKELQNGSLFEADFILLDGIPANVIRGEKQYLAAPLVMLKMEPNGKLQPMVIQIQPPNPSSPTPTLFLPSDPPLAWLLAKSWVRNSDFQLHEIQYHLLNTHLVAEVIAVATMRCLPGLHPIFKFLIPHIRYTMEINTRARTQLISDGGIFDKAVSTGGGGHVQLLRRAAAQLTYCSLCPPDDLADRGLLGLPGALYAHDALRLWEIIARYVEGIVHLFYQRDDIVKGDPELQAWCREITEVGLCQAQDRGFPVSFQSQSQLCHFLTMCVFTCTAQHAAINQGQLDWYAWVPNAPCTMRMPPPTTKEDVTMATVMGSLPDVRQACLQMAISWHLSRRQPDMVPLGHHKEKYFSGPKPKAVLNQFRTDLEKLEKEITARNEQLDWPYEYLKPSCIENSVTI
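Purified human 12hLO at 150 nM in 25 mM Hepes, 0.01% Triton X-100, pH 7.0, preincubated 15 min at room temperature with compound. Reaction started with 40 uM arachidonic acid, 30 min at room temperature. Hydroperoxide measured by Fe-xylenol orange, 573/405 nm absorbance ratio.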
KB-3-1 tox – qHTS assay for MDR1-selective chemotherapeutics: Primary screen using the parental adenocarcinoma cell KB-3-1. KB-3-1 viability, CellTiter-Glo ATP luminescence, 72 h. AID 1347075, 2019. Potency, µM (doses to about 46.1 µM), most hits filed as cytotoxic. 400,000 compounds, 1.4% hits; also: % is scaled to controls: 0 for no effect and ±100 for the full control effect; nearly all actives have a fitted effect of over 60% in size
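KB-3-1 parental drug-naive adenocarcinoma cells in DMEM/10% FBS, incubated 72 h at 37 C with pin-transferred compounds across a concentration series. Viability by CellTiter-Glo luminescence; concentration-response curves fitted after normalization.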
MCF10A rereplic – A quantitative high throughput screen for small molecules that induce DNA re-replication in MCF 10a normal breast cells; 350,000 compounds, 2.9% hits; MCF 10A DNA re-replication, Hoechst nuclear intensity, 48 h; Potency, µM (top dose mostly 46.1 µM), for the others: at the top dose activity, positive = re-replication, actives largely listed as activators; also: % of control where 0% means no effect; nearly all actives have a fitted effect of over 50% in size
SW480 rerep – A quantitative high throughput screen for small molecules that induce DNA re-replication in SW480 colon adenocarcinoma cells | Potency, µM (highest dose often 46.1 µM), for the others: at the top dose re-replication activation, most hits filed as activators | SW480 DNA re-replication, Hoechst DNA content imaging, 48 h | 340,000 compounds, 1.8% hits | AID 624297, 2012; also: % of control where 0% means no effect; nearly all actives have a fitted effect of over 55% in size
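SW480 cells exposed to compounds for 48 hr at 37 C, 5% CO2, then Hoechst-stained 40 min. Nuclear DNA content imaged by fluorescence scanning (405 nm excitation, 500-530 nm emission); re-replication scored as increased high-intensity nuclei.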
KB-V1 cytotox – qHTS assay for MDR1-selective chemotherapeutics: Primary screen using the drug-selected MDR subline cells KB-V1; KB-V1 MDR cells viability, CellTiter-Glo, 72 h; Potency, µM (series often up to 46.1 µM), hits mostly cytotoxic; 400,000 compounds, 3.4% hits; AID 1347076, 2019; also: % is scaled to controls: 0 for no effect and ±100 for the full control effect; nearly all actives have a fitted effect of over 60% in size
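KB-V1 cells (P-gp-expressing MDR subline of KB-3-1) in phenol-red-free DMEM with 10% FBS were exposed to library compounds over a concentration series for 72 h at 37 degrees C. Viability read by CellTiter-Glo luminescence; concentration-effect curves fitted after normalization.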
PINK1 expr mod – A Quantitative High throughput Screen to Identify Chemical Modulators of PINK1 Expression; Potency, µM (doses to about 76.6 µM), inactives show top-dose activation (PINK1 increase), hits mostly activators; PINK1 immunofluorescence, high-content cytometry, 24 h; 410,000 compounds, 0.2% hits; AID 624263, 2012; active = well fitted activation curve with a large enough effect; inconclusive = small, poorly fitted or top-dose-only effect; cell line not stated here; also: % of control where 0% means no effect; nearly all actives have a fitted effect of over 65% in size
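PINK1 protein level read as immunofluorescence by microplate cytometer in a fixed, stained stable cell line after 24 h exposure to five compound concentrations, with CCCP as control.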
* marks the source's active call; other numbers are inactive results; i = inactive; ? = inconclusive; / = no result shown; ! = a repeat was not active; [ ] = another dose, or the depositor's remark. Unless noted, calls follow the shape of the dose curve; as a rule, active = well fitted curve in the direction sought with a large enough effect; inconclusive = small, poorly fitted or top-dose-only effect, or another doubt; inactive = no such curve, though single readings can be large; an effect the other way counts as inactive or inconclusive. Potency is read from the fitted curve at half-maximal effect.

SMILES	12-LOX inh	KB-3-1 tox	MCF10A rereplic	SW480 rerep	KB-V1 cytotox	PINK1 expr mod
CC(C(N)=O)N(C)Cc1ccc(C(=O)NCC(F)(F)F)cc1 (stereo unspecified)	85%	/	/	/	/	/
COC1C=CO[C@@]2(C)Oc3c(C)c(O)c4c(O)c(c(C=NN5CCN(C)CC5)c(O)c4c3C2=O)NC(=O)/C(C)=C\C=CC(C)C(O)[C@@H](C)C(O)C(C)[C@H](OC(C)=O)C1C (stereo partly specified)	/	/	11%	?	/	/
Cc1cc(C)n(-c2cc(C(C)(C)C)nc3c(-c4ccccc4)cnn23)n1	-2%	i	21µM*	1%	?	?
CS/C(=N\S(=O)(=O)c1cccs1)NC(=O)CSc1nc2ccccc2s1	?	i	12µM*!	-5%	i	1%
CCOc1ncccc1C(=O)N1CCN(c2cc(Cl)ccc2C)CC1	5%	2.1µM*	15µM*	0.65µM*	0.82µM*	0%
CCCCC1CCC(C(=O)NC(C(=O)O)C(C)C)CC1 (stereo unspecified)	6%	/	/	/	/	/
NCCCCCCCN1CCCC1	0%	/	/	/	/	/
Cn1c(=O)c2c(ncn2CC(=O)N(C2CC2)C2CCS(=O)(=O)C2)n(C)c1=O (stereo unspecified)	-1%	/	/	/	/	/
O=C(NCc1cccc(F)c1)c1cccc2c1C(=O)c1ccc(N3CCC(Cc4ccccc4)CC3)cc1S2(=O)=O	/	i	12µM*	-2%	i	2%
O=C(CSc1nc2cc([N+](=O)[O-])ccc2n1-c1ccc(F)cc1)NC1CCS(=O)(=O)C1 (stereo unspecified)	19%	i	2%	-2%	23µM*	2%
Cc1cc(Nc2ccc3c(c2)OCCO3)c2cc(Cl)ccc2n1	-16%	i	10%	2%	15µM*	18%
Cc1ccc(-c2csc(N(CC3CCCO3)C(=O)c3ccco3)n2)cc1 (stereo unspecified)	-4%	?	21µM*	?	?	4%
CCOc1ccc(S(=O)(=O)N2CCCCC2)cc1NC(=O)Cc1cc(OC)c(OC)c(OC)c1	-4%	i	/	/	i	13%
CCN(CC)CCCNC(=O)CCNc1nc(Cl)nc2nc[nH]c12	-39%	/	/	/	/	/
Cc1ccc(CN2CCSc3ccc(C(=O)N4CCN(c5ncccn5)CC4)cc32)cc1	/	21µM*	?	?	21µM*	?
Cc1ccc(-c2cc(C(=O)O)c3cc(Br)ccc3n2)cc1C	4%	/	/	/	/	/
COC(=O)c1ccccc1NC(=O)c1ccc(COc2ccccc2)o1	?	i	10%	-8%[9.22 µM]	i	-2%
CS(=O)(=O)N1CCN(C(=O)CNc2cccc(F)c2)CC1	9%	/	/	/	/	/
O=C(Nc1cccc(NC(=O)c2ccco2)c1)c1ccccc1	?	i	3%	-8%	i	-2%
CCCCCOC(=O)c1[nH]c2c(c1C)C(=O)CC(c1ccco1)C2 (stereo unspecified)	/	?	?	0.12µM*	0.0082µM*	5%
CC1(C)OC(=O)C(=Cc2ccc(-c3ccc(S(N)(=O)=O)cc3)o2)C(=O)O1	?	i	18µM*	?	i	1%
COc1ccccc1NC(=O)CCCCCN1C(=O)c2cccc([N+](=O)[O-])c2C1=O	-34%	i	0.92µM*	-23%	i	4%
Cc1ccc2c(COC(=O)c3cccs3)cc(=O)oc2c1C	-23%	/	/	/	/	/
O=C(NCCCN1CCOCC1)c1ccc(Sc2cccc(Cl)c2)c([N+](=O)[O-])c1	?	?	20%	-9%	21µM*	5%
COCCn1c(CN2CCCCC2C)nc2c1c(=O)n(C)c(=O)n2C (stereo unspecified)	-18%	/	/	/	/	/
CCCC(=O)Nc1nc2ccc(OC)cc2s1	-1%	i	9%	-3%	i	1%
